# About 7,900 targets were measured; listed, in parts, are those with a hit and a random draw of the rest. About 0.6% of all pairs of compound and target were hits. Values without a mark were called inactive.
# Experiments:
# Experiment in all cases: log2 fold change, soluble protein after heating vs DMSO (PISA); higher = thermal stabilisation; K562 cells, 10 uM, 30 min; active = over 0.2 and 3.5 SD of the protein, either way, in both replicates (recomputed)
# [1] = compound: CS(=O)(=O)c1ccc(-c2cnc(N)c(C(=O)Nc3ccccc3)n2)cc1
# In short: (§1)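 K562 cells at 2×10^6 cells/mL were treated with 10 μM compound for 30 min. Aliquots were heated for 3 min across 48°C-58°C, pooled, and extracted in PBS with 0.5% NP-40 at 4°C; soluble protein was the supernatant after 21,000xg for 90 min. Soluble protein was quantified by TMTpro 16plex LC-MS/MS with channel sums equalised, and reported as log2 fold change in thermal stability against DMSO controls, with values from duplicates.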
# crizotinib = compound: C[C@@H](Oc1cc(-c2cnn(C3CCNCC3)c2)cnc1N)c1c(Cl)ccc(F)c1Cl [crizotinib]
# In short: as §1
# [2] = compound: C[C@@H]1COCCN1C2=NC(=NC(=C2)C3(CC3)S(=O)(=O)C)C4=C5C=CNC5=CC=C4
# In short: as §1
# [3] = compound: C[C@H](C1=CC=C(C=C1)C(=O)NC2=C3C=CNC3=NC=C2)N
# In short: as §1
# duvelisib = compound: C[C@H](Nc1ncnc2nc[nH]c12)c1cc2cccc(Cl)c2c(=O)n1-c1ccccc1 [duvelisib]
# In short: as §1
# gandotinib = compound: Cc1cc(Nc2cc(CN3CCOCC3)c3nc(C)c(Cc4ccc(Cl)cc4F)n3n2)n[nH]1 [gandotinib]
# In short: as §1
# tozasertib = compound: Cc1cc(Nc2cc(N3CCN(C)CC3)nc(Sc3ccc(NC(=O)C4CC4)cc3)n2)n[nH]1 [tozasertib]
# In short: as §1
# [4] = compound: Cc1cc(SCc2sc(-c3ccc(C(F)(F)F)cc3)nc2C)ccc1OCC(=O)O
# In short: as §1
# doramapimod = compound: Cc1ccc(-n2nc(C(C)(C)C)cc2NC(=O)Nc2ccc(OCCN3CCOCC3)c3ccccc23)cc1 [doramapimod]
# In short: as §1
# ispinesib = compound: Cc1ccc(C(=O)N(CCCN)[C@@H](c2nc3cc(Cl)ccc3c(=O)n2Cc2ccccc2)C(C)C)cc1 [ispinesib]
# In short: as §1
# bafetinib = compound: Cc1ccc(NC(=O)c2ccc(CN3CC[C@H](N(C)C)C3)c(C(F)(F)F)c2)cc1Nc1nccc(-c2cncnc2)n1 [bafetinib]
# In short: as §1
# [5] = compound: Cc1cccc(CC(=O)N2CCc3c2ccc(-c2cn(C)c4ncnc(N)c24)c3F)n1
# In short: as §1
# nilotinib = compound: Cc1cn(-c2cc(NC(=O)c3ccc(C)c(Nc4nccc(-c5cccnc5)n4)c3)cc(C(F)(F)F)c2)cn1 [nilotinib]
# In short: as §1
# [6] = compound: Cc1nc(Nc2n[nH]c3c2CN(C(=O)N[C@H](CN(C)C)c2ccccc2)C3(C)C)c2sccc2n1
# In short: as §1
# dasatinib = compound: Cc1nc(Nc2ncc(C(=O)Nc3c(C)cccc3Cl)s2)cc(N2CCN(CCO)CC2)n1 [dasatinib]
# In short: as §1
# [7] = compound: Cc1ncc(-c2ccnc(Nc3ccc(S(C)(=O)=O)cc3)n2)n1C(C)C
# In short: as §1
# [8] = compound: Cn1cc(-c2ccc3c(c2)CCN3C(=O)Cc2cccc(C(F)(F)F)c2)c2c(N)ncnc21
# In short: as §1
# [9] = compound: Cn1cc(-c2ccc3nnc(C(F)(F)c4ccc5ncccc5c4)n3n2)cn1
# In short: as §1
# tipifarnib = compound: Cn1cncc1[C@@](N)(c1ccc(Cl)cc1)c1ccc2c(c1)c(-c1cccc(Cl)c1)cc(=O)n2C [tipifarnib]
# In short: as §1
# mubritinib = compound: FC(F)(F)c1ccc(/C=C/c2nc(COc3ccc(CCCCn4ccnn4)cc3)co2)cc1 [mubritinib]
# In short: as §1
# UniProt Q12996, sequence (Q12996 whole entry, looked up): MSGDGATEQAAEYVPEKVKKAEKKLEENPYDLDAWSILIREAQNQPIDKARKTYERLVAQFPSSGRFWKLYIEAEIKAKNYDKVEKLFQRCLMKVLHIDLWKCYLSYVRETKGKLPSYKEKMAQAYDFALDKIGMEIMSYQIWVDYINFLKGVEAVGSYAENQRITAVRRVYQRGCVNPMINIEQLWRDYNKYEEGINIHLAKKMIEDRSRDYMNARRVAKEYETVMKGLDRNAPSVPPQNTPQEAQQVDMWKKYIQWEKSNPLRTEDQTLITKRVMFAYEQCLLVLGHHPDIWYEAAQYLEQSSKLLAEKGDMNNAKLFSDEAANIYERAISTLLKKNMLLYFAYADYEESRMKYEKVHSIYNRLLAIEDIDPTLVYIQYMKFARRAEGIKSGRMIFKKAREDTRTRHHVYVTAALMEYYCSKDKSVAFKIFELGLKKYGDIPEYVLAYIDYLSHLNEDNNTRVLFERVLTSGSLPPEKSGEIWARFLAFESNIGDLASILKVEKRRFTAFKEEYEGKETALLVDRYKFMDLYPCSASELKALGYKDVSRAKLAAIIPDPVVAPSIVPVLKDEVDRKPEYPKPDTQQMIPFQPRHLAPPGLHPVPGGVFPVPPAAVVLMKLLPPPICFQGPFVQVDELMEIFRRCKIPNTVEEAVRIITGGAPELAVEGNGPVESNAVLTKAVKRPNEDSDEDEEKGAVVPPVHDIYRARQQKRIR
# UniProt O75122, sequence (O75122 whole entry, looked up): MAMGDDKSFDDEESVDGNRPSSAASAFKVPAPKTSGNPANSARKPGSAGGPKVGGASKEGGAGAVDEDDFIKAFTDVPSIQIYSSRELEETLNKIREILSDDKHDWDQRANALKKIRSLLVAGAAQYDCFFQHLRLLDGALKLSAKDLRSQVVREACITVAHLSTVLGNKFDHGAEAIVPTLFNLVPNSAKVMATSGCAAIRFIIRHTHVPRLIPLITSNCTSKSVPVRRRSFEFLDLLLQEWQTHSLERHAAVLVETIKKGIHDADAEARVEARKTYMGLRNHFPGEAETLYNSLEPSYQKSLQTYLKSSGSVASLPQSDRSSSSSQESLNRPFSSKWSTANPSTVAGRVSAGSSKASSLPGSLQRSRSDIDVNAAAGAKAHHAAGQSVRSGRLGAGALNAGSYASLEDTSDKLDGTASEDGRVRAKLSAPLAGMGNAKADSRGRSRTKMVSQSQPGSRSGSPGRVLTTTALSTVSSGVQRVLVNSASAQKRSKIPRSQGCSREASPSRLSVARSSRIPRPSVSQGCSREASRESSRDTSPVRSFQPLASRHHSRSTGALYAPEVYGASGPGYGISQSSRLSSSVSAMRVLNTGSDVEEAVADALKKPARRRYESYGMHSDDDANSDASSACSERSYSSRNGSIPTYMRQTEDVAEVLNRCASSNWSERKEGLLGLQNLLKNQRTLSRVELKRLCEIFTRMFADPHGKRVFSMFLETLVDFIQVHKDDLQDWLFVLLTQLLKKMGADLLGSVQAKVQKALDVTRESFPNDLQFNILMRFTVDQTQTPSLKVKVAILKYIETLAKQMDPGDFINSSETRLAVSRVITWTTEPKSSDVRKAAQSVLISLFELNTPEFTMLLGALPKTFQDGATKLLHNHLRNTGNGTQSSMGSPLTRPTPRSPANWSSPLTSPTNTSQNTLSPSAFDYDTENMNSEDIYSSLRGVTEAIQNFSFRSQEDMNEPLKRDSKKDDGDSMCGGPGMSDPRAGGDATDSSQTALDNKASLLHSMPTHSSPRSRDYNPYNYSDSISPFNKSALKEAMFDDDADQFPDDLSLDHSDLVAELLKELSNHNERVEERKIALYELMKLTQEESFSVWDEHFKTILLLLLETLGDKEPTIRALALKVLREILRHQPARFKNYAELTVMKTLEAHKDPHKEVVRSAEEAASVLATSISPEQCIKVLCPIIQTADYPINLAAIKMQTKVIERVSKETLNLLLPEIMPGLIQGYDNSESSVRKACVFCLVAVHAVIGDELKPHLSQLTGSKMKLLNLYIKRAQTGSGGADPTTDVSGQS
# UniProt P48729, sequence (P48729 whole entry, looked up): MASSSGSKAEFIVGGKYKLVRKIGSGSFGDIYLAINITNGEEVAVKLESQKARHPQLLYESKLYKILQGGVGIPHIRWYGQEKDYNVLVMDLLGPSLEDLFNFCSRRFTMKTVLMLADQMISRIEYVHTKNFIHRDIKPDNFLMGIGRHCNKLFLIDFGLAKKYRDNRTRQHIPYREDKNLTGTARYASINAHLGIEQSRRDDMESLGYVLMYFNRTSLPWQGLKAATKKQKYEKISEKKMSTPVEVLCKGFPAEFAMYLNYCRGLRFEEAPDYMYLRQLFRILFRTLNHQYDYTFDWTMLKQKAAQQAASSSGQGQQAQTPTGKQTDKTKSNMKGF
# UniProt P09497, sequence (P09497 whole entry, looked up): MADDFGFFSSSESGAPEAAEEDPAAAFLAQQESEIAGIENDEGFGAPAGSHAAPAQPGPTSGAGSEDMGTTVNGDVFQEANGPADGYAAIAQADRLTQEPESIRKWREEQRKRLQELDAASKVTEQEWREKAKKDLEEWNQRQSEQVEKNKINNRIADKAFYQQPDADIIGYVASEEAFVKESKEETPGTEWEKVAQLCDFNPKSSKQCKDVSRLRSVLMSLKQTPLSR
# UniProt P10606, sequence (P10606 whole entry, looked up): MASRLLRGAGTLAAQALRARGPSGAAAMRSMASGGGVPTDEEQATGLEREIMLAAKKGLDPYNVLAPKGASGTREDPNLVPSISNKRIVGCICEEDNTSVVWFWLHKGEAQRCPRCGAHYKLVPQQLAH
# UniProt P41208, sequence (P41208 whole entry, looked up): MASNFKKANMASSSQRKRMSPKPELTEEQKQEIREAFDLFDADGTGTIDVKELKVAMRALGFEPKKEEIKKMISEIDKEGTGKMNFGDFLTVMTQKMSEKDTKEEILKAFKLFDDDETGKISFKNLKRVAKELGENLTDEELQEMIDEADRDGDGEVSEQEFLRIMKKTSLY
# UniProt P60033, sequence (P60033 whole entry, looked up): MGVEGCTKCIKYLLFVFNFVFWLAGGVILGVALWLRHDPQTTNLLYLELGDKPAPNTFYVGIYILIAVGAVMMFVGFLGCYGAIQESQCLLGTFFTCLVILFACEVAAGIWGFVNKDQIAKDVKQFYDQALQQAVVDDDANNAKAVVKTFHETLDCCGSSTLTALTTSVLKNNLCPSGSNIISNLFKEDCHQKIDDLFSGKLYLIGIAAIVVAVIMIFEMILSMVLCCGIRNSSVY
# UniProt O75390, sequence (O75390 whole entry, looked up): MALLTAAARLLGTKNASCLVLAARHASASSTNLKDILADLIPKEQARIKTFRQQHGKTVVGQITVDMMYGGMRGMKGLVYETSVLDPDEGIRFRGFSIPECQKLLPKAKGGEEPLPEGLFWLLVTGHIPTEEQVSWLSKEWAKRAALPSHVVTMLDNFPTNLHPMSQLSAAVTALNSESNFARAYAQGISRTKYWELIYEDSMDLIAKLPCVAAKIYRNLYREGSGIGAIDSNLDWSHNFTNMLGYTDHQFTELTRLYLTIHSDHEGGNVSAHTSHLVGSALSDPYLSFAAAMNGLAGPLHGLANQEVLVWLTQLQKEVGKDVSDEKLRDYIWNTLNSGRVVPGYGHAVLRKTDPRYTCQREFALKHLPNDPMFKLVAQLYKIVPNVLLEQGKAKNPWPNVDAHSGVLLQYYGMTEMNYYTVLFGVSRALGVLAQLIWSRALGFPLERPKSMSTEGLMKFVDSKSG
# UniProt Q86X83, sequence (Q86X83 whole entry, looked up): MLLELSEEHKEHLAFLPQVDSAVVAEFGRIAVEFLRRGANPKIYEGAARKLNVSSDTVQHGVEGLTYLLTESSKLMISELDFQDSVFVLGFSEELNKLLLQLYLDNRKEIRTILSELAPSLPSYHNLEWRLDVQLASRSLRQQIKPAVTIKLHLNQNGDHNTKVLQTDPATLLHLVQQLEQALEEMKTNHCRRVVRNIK
# UniProt O00748, sequence (O00748 whole entry, looked up): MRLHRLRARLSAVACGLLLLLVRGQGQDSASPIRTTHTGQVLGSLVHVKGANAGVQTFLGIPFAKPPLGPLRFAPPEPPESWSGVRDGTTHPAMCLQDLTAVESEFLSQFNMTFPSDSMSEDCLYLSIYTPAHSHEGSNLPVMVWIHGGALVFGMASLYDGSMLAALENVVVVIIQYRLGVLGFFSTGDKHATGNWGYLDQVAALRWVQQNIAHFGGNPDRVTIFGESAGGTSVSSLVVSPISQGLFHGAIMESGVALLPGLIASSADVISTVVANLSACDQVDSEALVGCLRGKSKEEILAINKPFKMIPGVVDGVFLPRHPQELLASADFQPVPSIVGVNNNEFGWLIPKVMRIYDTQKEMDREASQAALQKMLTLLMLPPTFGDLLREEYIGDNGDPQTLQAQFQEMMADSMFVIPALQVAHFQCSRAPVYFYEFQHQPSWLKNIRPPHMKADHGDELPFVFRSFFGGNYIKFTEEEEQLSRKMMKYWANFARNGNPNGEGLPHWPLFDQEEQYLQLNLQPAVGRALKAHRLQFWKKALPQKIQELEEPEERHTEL
# UniProt P16152, sequence (P16152 whole entry, looked up): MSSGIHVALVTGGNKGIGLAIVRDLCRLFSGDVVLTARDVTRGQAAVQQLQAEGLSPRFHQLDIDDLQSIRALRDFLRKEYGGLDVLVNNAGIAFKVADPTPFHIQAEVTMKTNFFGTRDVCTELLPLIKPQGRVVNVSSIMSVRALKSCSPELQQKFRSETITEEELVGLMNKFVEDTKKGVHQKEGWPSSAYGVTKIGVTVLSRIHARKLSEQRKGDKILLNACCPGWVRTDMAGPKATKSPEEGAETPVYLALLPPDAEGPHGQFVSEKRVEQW
# UniProt O15182, sequence (O15182 whole entry, looked up): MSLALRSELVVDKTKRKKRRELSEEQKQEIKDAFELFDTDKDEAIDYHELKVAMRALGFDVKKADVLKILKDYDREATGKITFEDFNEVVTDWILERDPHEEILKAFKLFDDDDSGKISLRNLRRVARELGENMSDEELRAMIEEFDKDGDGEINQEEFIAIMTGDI
Target,log2 fold change [1],log2 fold change (crizotinib),log2 fold change [2],log2 fold change [3],log2 fold change (duvelisib),log2 fold change (gandotinib),log2 fold change (tozasertib),log2 fold change [4],log2 fold change (doramapimod),log2 fold change (ispinesib),log2 fold change (bafetinib),log2 fold change [5],log2 fold change (nilotinib),log2 fold change [6],log2 fold change (dasatinib),log2 fold change [7],log2 fold change [8],log2 fold change [9],log2 fold change (tipifarnib),log2 fold change (mubritinib)
CLTB (UniProt P09497),-0.058,0.007,-0.004,-0.047,-0.035,0.026,-0.011,-0.056,-0.012,0.085,0.095,0.002,0.077,0.024,0.081,0.005,-0.02,-0.019,-0.006,-0.016
CDK5 (UniProt Q00535),0.019,-0.076,0.037,-0.022,0.001,-0.003,-0.055,0.008,0.088,-0.033,-0.091,0.035,-0.055,-0.142,-0.078,-0.034,-0.033,-0.031,-0.054,-0.103
CES2 isoform 4 (UniProt O00748),0.162,0.154,0.03,-0.079,0.019,0.048,-0.093,-0.188,0.144,-0.047,-0.006,-0.104,0.274,-0.045,0.119,-0.036,0.489 (active),0.166,0.28,0.111
CETN3 (UniProt O15182),-0.018,0.014,-0.084,-0.071,0.057,0.094,0.037,-0.094,-0.018,0,-0.052,-0.249 (active),-0.051,0.04,0.068,-0.013,-0.026,-0.006,0.086,0.112
COX5B (UniProt P10606),-0.07,0.186,0.081,-0.169,0.124,0.218,0.077,-0.001,0.022,0.265,-0.032,0.013,0.026,0.011,0.105,-0.043,0.134,0.221,-0.108,0.024
CD81 (UniProt P60033),-0.03,0.162,0.107,-0.232,-0.041,0.019,-0.007,-0.084,-0.025,0.207,0.089,-0.026,0.051,0.016,0.079,-0.015,0.108,0.131,0.041,0.05
CAD (UniProt P27708),0.014,-0.271 (active),0,0.033,-0.013,-0.013,-0.115,0.053,-0.028,-0.106,0.011,0.06,-0.095,-0.008,-0.386 (active),0.081,-0.012,-0.097,-0.032,-0.006
CAMSAP1 isoform 3 (UniProt Q5T5Y3),0.05,-0.11,0.073,0.041,-0.019,-0.039,-0.04,0.02,0.008,-0.124,-0.019,-0.05,0.043,-0.061,-0.144,-0.055,0.091,-0.021,-0.132,-0.005
CBR1 (UniProt P16152),0.006,0.048,0.052,-0.163,0.038,0.034,-0.025,-0.024,0.003,0.194,0,0.011,-0.012,0.003,-0.02,0.022,0.081,-0.031,-0.044,-0.01
CSTF3 (UniProt Q12996),0.004,-0.07,0.025,0.019,0.061,0,-0.021,-0.031,-0.022,0.082,-0.004,0.044,-0.044,0.176,-0.021,0.158,-0.009,-0.01,0.009,0.019
CETN2 (UniProt P41208),0.011,0.103,0.066,0.003,-0.003,0.041,-0.01,-0.135,0.017,0.084,-0.029,-0.131,0.071,-0.055,0.081,-0.001,-0.013,0.03,0.216,0.036
CSNK1A1 (UniProt P48729),-0.093,-0.115,-0.114,-0.073,-0.04,0.014,-0.034,0.017,0.024,-0.125,-0.044,-0.156,-0.106,-0.008,0.011,0.033,-0.118,-0.055,0.022,-0.086
CLASP2 isoform 3 (UniProt O75122),-0.035,-0.201,0.044,-0.029,0.047,-0.314 (active),-0.06,0.074,-0.007,-0.054,0.016,0.058,-0.067,-0.279 (active),-0.175,-0.188,0.013,0.012,-0.089,0.022
COMMD2 (UniProt Q86X83),-0.048,-0.13,0.102,0.037,0.097,-0.029,0.082,-0.018,-0.012,0.014,0.162,-0.066,-0.132,-0.069,-0.177,0.097,-0.099,0.057,0.025,0.101
CLPTM1L (UniProt Q96KA5),0.036,-0.08,0.025,-0.013,0.047,-0.268 (active),0.012,0,-0.012,-0.326 (active),-0.186,0.07,-0.103,0.009,-0.045,-0.016,-0.042,0.011,-0.056,0.02
CS (UniProt O75390),0.044,-0.122,0.072,-0.034,0.059,-0.037,0.027,0.061,0.017,-0.157,0.013,-0.061,0.011,-0.051,-0.131,-0.097,0.075,0.083,-0.033,0.015

# Source: the supplement of paper PMC10849652
